TDP1 block: inhibitors of human tyrosyl-DNA phosphodiesterase TDP1; recombinant TDP1, AlphaScreen DNA substrate cleavage; AID 485290; Q9NUW8; Potency, µM (titrated, usually from 130 µM), for inactives: at the highest dose activity change, negative = inhibition, usual class: inhibitors; 350,000 compounds, 0.28% hits; further: potency means the concentration at half of the fitted maximal effect; nearly all actives have a fitted effect of over 40% in size
Target sequence (Q9NUW8 whole entry, looked up): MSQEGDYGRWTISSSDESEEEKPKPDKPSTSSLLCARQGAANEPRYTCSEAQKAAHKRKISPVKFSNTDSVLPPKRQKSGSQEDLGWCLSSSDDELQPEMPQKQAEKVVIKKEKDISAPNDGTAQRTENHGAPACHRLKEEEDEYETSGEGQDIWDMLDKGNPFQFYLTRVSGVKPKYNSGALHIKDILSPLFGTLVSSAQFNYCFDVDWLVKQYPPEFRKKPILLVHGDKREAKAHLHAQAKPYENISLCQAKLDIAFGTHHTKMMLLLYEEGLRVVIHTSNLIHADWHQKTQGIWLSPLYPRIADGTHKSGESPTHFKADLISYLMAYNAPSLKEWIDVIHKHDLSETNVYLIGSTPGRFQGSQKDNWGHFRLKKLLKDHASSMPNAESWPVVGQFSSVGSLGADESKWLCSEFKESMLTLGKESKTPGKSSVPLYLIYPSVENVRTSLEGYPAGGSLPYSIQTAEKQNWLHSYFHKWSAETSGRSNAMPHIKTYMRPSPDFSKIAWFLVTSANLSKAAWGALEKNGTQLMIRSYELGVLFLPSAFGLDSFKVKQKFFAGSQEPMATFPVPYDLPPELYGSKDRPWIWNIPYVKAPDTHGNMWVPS
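E. coli-derived human Tdp1, 1 nM final. Cpd preinc 15 min RT; substrate 15 nM final, 5 min RT; AS bead mix 10 ug/ml final, 10 min RT. Signal loss = tyrosine-FITC cleavage. No-enzyme wells = max signal.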
TDP1 cell noCPT: qHTS for Inhibitors of human tyrosyl-DNA phosphodiesterase 1 (TDP1): qHTS in cells in absence of CPT | AID 686978, 2013 | DT40 Tdp1-/- hTDP1 cells, no CPT, ATP luminescence, 48 h | Potency, µM (doses to about 46.2 µM), inactives show at the top dose activity change, negative = growth inhibition, actives largely listed as inhibitors | 420,000 compounds, 15% hits; further: potency means the concentration at half of the fitted maximal effect; nearly all actives have a fitted effect of over 55% in size
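Cells were dispensed at 400 per well, compounds added by pin tool, plates incubated ≥48 hr at 37 °C, then CellTiter-Glo added for 30 min at room temperature before luminescence reading. Line: DT40 Tdp1-/- complemented with hTDP1; camptothecin omitted.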
Giardia killer: Giardia lamblia killing; Giardia lamblia trophozoite viability; activity change, % at 7.66 µM, hits read low; 340,000 compounds, 0.15% hits; AID 540267; in the data active means activity change below about -80%; inconclusive means between about -30% and that limit;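 further: parasites exposed to compound for two days anaerobically before the ATP read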
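Giardia lamblia trophozoites (100 cells/well) were incubated with compounds for 48 h at 37 deg C under anaerobic conditions. Viability was read as ATP content by one-step luminescence after 15-30 min at room temperature.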
DT40 TDP1 CPT: growth inhibition of DT40 Tdp1-/-;hTDP1 cells with camptothecin (screen for TDP1 inhibitors); chicken DT40 Tdp1-/-;hTDP1 cells + 20 nM CPT, ATP luminescence, 48 h; Potency, µM (highest dose often 46.2 µM), for the others: at the highest dose activity change, negative = growth inhibition, most hits filed as inhibitors; 420,000 compounds, 12% hits; further: potency means the concentration at half of the fitted maximal effect; nearly all actives have a fitted effect of over 55% in size
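Cell growth measured by CellTiter-Glo luminescence after a minimum 48 h, 37 C compound exposure with 20 nM CPT in Tdp1-knockout DT40 cells stably expressing hTDP1, seeded 400/well; qHTS titration format.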
ELG1 DNA repair: ELG1-dependent DNA repair inhibition. HEK293T ELG1-luciferase reporter, luminescence, 16 h; DNA damage induced by 5-fluorouridine. 330,000 compounds, 2.3% hits. Potency, µM (highest dose often 46.1 µM), without a hit: at the top dose activity change, negative = inhibition, actives largely listed as inhibitors; further: potency means the concentration at half of the fitted maximal effect; nearly all actives have a fitted effect of over 55% in size
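HEK293T cells expressing luciferase-tagged ELG1 (2,000/well) received 5-Fluorouridine plus compound or DMSO for 16 hr at 37 °C. Luciferase was read by ONE-Glo luminescence after 30 min at room temperature.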
IL1B secr inh: blocks inflammasome-driven IL-1 beta release | 360,000 compounds, 4.7% hits | THP-1 LPS/ATP IL-1B secretion, AlphaLISA, 16 h; stronger effect = lower value | activity change, % at 57.5 µM; in the data active means activity change below about -50%; inconclusive means mostly about -30% to -49%
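THP-1 cells pretreated 1 hr with compounds (up to 57.5 uM final), then stimulated with LPS (250 ng/mL final) plus ATP (1.25 mM final); secreted IL-1B measured by AlphaLISA after 16 hr, decreased signal indicating inhibition.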
* marks the source's active call; other numbers are inactive results; ? = inconclusive; . = no result shown; [ ] = remark or other dose. The list is not random: actives were taken first. Their share in the collection is about 19%. Unless noted, the call rests on the fitted dose curve; in most records, active means well fitted curve in the direction sought with a large enough effect; inconclusive means small, poorly fitted or top-dose-only effect, or another doubt; inactive means no such curve, though single readings can be large; an effect the other way counts as inactive or inconclusive. On the % scale 0 is the no-effect control and ±100 the full control effect.

SMILES | TDP1 block | TDP1 cell noCPT | Giardia killer | DT40 TDP1 CPT | ELG1 DNA repair | IL1B secr inh
CCc1cccc2c(C(=S)N3CCCC3)c[nH]c12 | 2% | -9% | 5 | -23% | 15% | -6
O=C(COC(=O)Cn1cnc2ccccc2c1=O)Nc1ccc(Cl)cc1 | 5% | -3% | 12 | -25% | 20% | 14
Cc1cccc(C2(c3cccc(C)c3)CC2C(=O)Nc2ccc([N+](=O)[O-])cc2O)c1 (configuration not stated) | 7% | 5.2µM* | 15 | 8.2µM* | 24% | -98*
Cc1ccc2[nH]c(=O)c3cc(C(=O)N4CCN(C(=O)c5ccco5)CC4)sc3c2c1 | 56µM* | -15% | -2 | ? | 16µM* | -5
CCS(=O)(=O)c1ccc(O)c(NC(=O)NC2CCCCC2)c1 | 1% | -13% | 1 | -8% | 29% | 5
Cc1ccc(CN(C(=O)COc2ccc(C)c(C)c2)C2CCS(=O)(=O)C2)o1 (configuration not stated) | 7% | ? | -12 | ? | -2% | 19
Cc1cccc(N2CCN(C(=O)c3cc4c(=O)oc5ccccc5c4s3)CC2)c1C | 9% | 1% | . | -17% | . | .
O=C(Nc1cccc(S(=O)(=O)N2CCOCC2)c1)c1cccc(S(=O)(=O)N2CCCCC2)c1 | -6% | ? | 11 | ? | -18% | -1
CS(=O)(=O)c1ccc(-c2csc(C(O)c3cccc(Cl)c3)n2)cc1 (configuration not stated) | . | ? | . | ? | . | 1
Cc1onc(-c2ccccc2)c1C(=O)Nc1ccc(S(=O)(=O)N2CCOCC2)cc1 | -12% | 23µM* | -11 | ? | 1% | -1
Cc1cc(C)cc(NC(=O)CCCc2nnc3n(CC(C)C)c(=O)c4sccc4n23)c1 | 8% | ? | . | ? | . | .
O=C(COC(=O)COc1cccc(C(F)(F)F)c1)Nc1ccc(N2CCOCC2)cc1 | 1% | -14% | -7 | -8% | ? | 10
COc1cccc2cc(C(=O)Nc3ccc(S(=O)(=O)NCC4CCCO4)cc3)c(=O)oc12 (configuration not stated) | -2% | ? | 0 | -6% | 9% | -19
Clc1ccc(-n2nnc(-c3ncc[nH]3)n2)cc1Cl | . | -7% | -3 | -15% | . | -5
CCOC(=O)Cc1csc(NC(=O)CSc2nc(=O)[nH]c3c2CCC3)n1 | . | -28% | 3 | 0% | -17% | -90*
CC(OC(=O)c1cc(Br)ccc1O)C(=O)Nc1ccc(S(=O)(=O)N2CCCC2)cc1 (configuration not stated) | 0% | 16µM* | 5 | ? | -21% | ?
CCNC(=S)NNC(=O)c1ccccn1 | -4% | ? | 7 | 21µM* | -20% | 82
Cc1c(CC(C)(C)C(=O)O)n(Cc2ccc(Cl)cc2)c2ccc(F)cc12 | 17% | -18% | . | 0% | . | .
CC(C)CCC(CCNCc1ccccn1)c1ccc2c(c1)OCO2 (configuration not stated) | . | ? | ? | ? | -13% | ?
CCc1ccccc1NC(=O)CCCn1c(=O)c2cccn2c2ccccc21 | 10% | 16µM* | . | ? | . | .
Cc1ccc(NC(=O)Cn2cc(C(=O)c3ccco3)c3ccccc32)cc1C | 2% | 18µM* | . | ? | . | .
CCN1/C(=C\C=C(C(C)=O)C(C)=O)Sc2ccccc21 | 4% | ? | -5 | ? | ? | -7
COc1cccc(/C(O)=C/c2nc3ccc(C(=O)NCCc4ccc(Cl)cc4)cc3[nH]c2=O)c1 | 6% | 6.5µM* | -9 | 6.5µM* | ? | 28
C=CC[C@@H](CC(=O)N[C@@H](CO)Cc1ccccc1)C(=O)N[C@H](COC(=O)[C@@H](CC=C)Cc1ccc(F)cc1)Cc1c[nH]c2ccccc12 | 2% | ? | 4 | ? | ? | -13
CC1(C(=O)NS(=O)(=O)C2CC2)CCCN(C(=O)Cc2ccc3ccccc3c2)C1 (configuration not stated) | . | 10µM* | . | 9.2µM* | . | 25
SMILES | TDP1 block | TDP1 cell noCPT | Giardia killer | DT40 TDP1 CPT | ELG1 DNA repair | IL1B secr inh
O=C(c1ccc2c3c(cccc13)CC2)C1CCCN(C(=O)c2ccc(=O)[nH]c2)C1 (configuration not stated) | 4% | -23% | -7 | -10% | -2% | -8
Cc1nnc(-c2cccc(Br)c2)c2cn(-c3ccccc3Cl)nc12 | -1% | ? | 9 | 23µM* | -17% | ?
COc1cc(OC)c2c(-c3cccc(-c4ccc(NC(C)=O)cc4)c3)cc(=O)oc2c1 | 0%[56.1 µM] | 5.8µM* | -13 | 4.1µM* | ? | 84
CCOC(=O)c1c(C)[nH]c(-c2csc(N)n2)c1C | 11% | ? | 10 | -17% | 13% | 42
CCOC(=O)COc1c(OC)cc(Cl)cc1C1NC(=O)NC(C)=C1C(C)=O (configuration not stated) | -2% | -3% | 0 | -18% | ? | -6
COC(=O)c1ccc(NS(=O)(=O)c2ccc3[nH]c4c(c3c2)CCCC4)cc1 | 11% | 6.5µM* | . | ? | . | .
CC(=O)N1CCCC1c1nc2ccccc2n1Cc1cccc(Cl)c1 (configuration not stated) | 9% | ? | . | -22% | . | .
Cc1ccc(C(=O)OCC(=O)c2c[nH]c3ccccc23)cc1 | -1% | 0% | -5 | -2% | ? | 40
Cc1ccc2[nH]c3c(c2c1)CCN1C(=O)OC(C)(C)C31C (configuration not stated) | 5% | -12% | -24 | -6% | 1% | 21
COc1ccc(F)cc1-c1cc(NC(C)=O)c2ncc(-c3cccc(C(F)(F)F)c3)n2c1 | . | ? | . | 29µM* | . | ?
OC(c1ccc(Cl)c(Cl)c1)c1ncc(-c2ccc(C(F)(F)F)cc2)[nH]1 (configuration not stated) | . | 16µM* | . | ? | . | ?
CCCn1c(SCC(=O)N2CC(=O)Nc3ccccc32)nc2ccccc21 | -1% | ? | -8 | 6% | -4% | 5
CCC1(C)Cc2c(sc3c2c(=O)n(C)c2nnc(SCCc4ccccc4)n32)CO1 (configuration not stated) | 8% | 23µM* | 1 | ? | -3% | 2
CC1CCCN(CCOc2ccc3ccccc3c2Br)C1 (configuration not stated) | -5% | ? | -6 | ? | 23% | -216*
COc1ccc(C2c3ccc4ccccc4c3Oc3ncn(CCO)c(=N)c32)cc1OC (configuration not stated) | . | 21µM* | 10 | 23µM* | 1% | ?
CCOC(=O)C1(Cc2ccccc2C(F)(F)F)CCN(C2CCN(C(C)C)CC2)CC1 | -3% | 23µM* | -6 | 23µM* | 1% | 13
Cc1c(Cl)cccc1NC(=S)N1CCCN(Cc2ccc(F)cc2)C1 | 2% | ? | 6 | ? | 1% | -88*
